# PLAP act – human PLAP activation. activation fold at 20 µM. purified PLAP enzyme, luminescent substrate read-out; hits give high values. AID 696. 96,000 tested, 1.2% active. P05187; in the data active = activation fold above about 2
# TNAP act mid DEA – activates human TNAP at intermediate phosphate acceptor concentration | 64,000 tested, under 10 active | activation factor at 20 µM | purified TNAP, CDP-star luminescence, 100 mM DEA, 30 min; hits give high values; scale: 0 levamisole-inhibited, 1 vehicle-only enzyme | P05186;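 active = activation factor of at least 2 at 20 µM, relative to controls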
# Target sequence (P05186 whole entry, looked up): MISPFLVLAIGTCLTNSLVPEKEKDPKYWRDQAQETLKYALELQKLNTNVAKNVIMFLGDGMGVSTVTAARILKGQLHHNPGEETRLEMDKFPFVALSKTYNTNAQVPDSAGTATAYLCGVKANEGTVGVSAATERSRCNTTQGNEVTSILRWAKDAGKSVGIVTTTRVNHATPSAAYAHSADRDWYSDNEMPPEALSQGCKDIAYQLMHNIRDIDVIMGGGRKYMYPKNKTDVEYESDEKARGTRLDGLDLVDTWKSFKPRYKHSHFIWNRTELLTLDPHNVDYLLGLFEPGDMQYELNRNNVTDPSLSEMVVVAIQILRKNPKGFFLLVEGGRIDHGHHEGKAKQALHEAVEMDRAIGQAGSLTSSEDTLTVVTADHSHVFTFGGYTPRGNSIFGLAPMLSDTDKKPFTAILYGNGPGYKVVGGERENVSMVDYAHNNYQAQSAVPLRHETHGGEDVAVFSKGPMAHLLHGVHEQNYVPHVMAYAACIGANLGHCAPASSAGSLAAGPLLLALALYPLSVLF
# LYP act – activators of human LYP (PTPN22) phosphatase. Q9Y2R2. recombinant LYP, DiFMUP fluorescence; 0 = plate median, 100 = signal doubled. activation, % at 2 µM. 96,000 tested, 0.11% active. AID 697;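 active = activation at 2 µM above a set limit, the mean plus 5 SD, cut at about 37% in these data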
# LYP inh 2 – blocks human PTPN22 phosphatase activity. Q9Y2R2. recombinant LYP catalytic domain, DiFMUP fluorescence. inhibition, % at 2 µM. 96,000 tested, 0.21% active. AID 640;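 active = inhibition at 2 µM at or above a set limit, the screen mean plus 3 SD, cut at about 24% in these data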;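 also: 0% = DMSO with enzyme and 100% = enzyme fully blocked by orthovanadate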
# MT1-MMP txn act – MT1-MMP promoter transcription activation; HT1080 MT1-MMP promoter luciferase reporter, luminescence, overnight; hits give high values; activation factor at 10 µM; 86,000 tested, 0.16% active;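 active = activation factor of at least 2 for MT1-MMP transcription at 10 µM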
# LYP act confirm – LYP (PTPN22) phosphatase activation confirmation | shares compounds with LYP act | Recombinant LYP, DIFMUP fluorescence; zero set by plate's median compound well | activation, % at 2 µM | 100 tested, under 10 active | AID 1031; call rule not given here
# Starred values were filed as active, the others as inactive; · = no result shown. Most compounds without a hit are left out; they make up all but 1.6% or so of the library.
SMILES,PLAP act,TNAP act mid DEA,LYP act,LYP inh 2,MT1-MMP txn act,LYP act confirm
CCOCc1nnc(NC(=O)CSCc2ccccc2)s1,1.3,0.9,42*,-41,1.1,-1
CCOc1cc(S(=O)(=O)NCCc2cccc(C)c2)c(OCC)cc1-n1cnnn1,1.4,0.9,4,-7,1.2,·
O=C(CCCn1c(=O)[nH]c2cc(Cl)ccc2c1=O)NCCCN1CCCC1,1.4,1,9,-10,·,·
O=c1c2c(nc3cc(-c4cccc(Cl)c4)[nH]n13)CCC2,0.9,·,43*,-37,2*,-5
CCOC(=O)CSc1cc(=O)n(CC)c2ccccc12,1.2,·,64*,-58,1.1,10
Cc1ccc(NC(=O)/C(=C\c2ccccc2)NC(=O)/C=C/c2ccccc2)cc1,1,·,-3,7,·,·
CCN1CCN(C(=O)CN(C)S(=O)(=O)c2ccc(OC)c(C)c2)CC1,1.6,·,4,-1,1,·
COc1ncnc2c1cnn2-c1ccccc1,0.9,·,38*,-38,1.4,1
CCOc1ccccc1N(CC(=O)Nc1ccccc1C(=O)NCc1ccco1)S(C)(=O)=O,0.8,1,-3,2,1.2,·
COC(=O)[C@@H]1C[C@H]1[C@@H](NS(=O)(=O)c1ccc(-c2ccccc2)cc1)c1ccccc1,·,·,·,·,1.2,·
Cc1cc(N2CCOCC2)nc2ccc(NC(=O)CCC(=O)N3CCCCC3)cc12,1.3,1,38*,-42,1.3,-1
CC(C)[C@H](N)c1nnc(SC/C=C/c2ccccc2)o1,1.2,·,0,-3,1,·
COc1cccc(C2=NOC(C(=O)NC(C)C)C2)c1 (stereo not drawn),1,0.9,-1,0,1.3,·
O=C(NNC(=O)c1cc(-c2ccccc2)nc2ccccc12)Nc1cccc(Cl)c1,1.9,·,12,-17,·,·
CSc1nc(-c2ccccc2)nn1C(=O)c1ccccc1,0.9,·,52*,-48,·,-2
CC1(C(=O)NCCN2CCOCC2)C=CC2(CCCCC2)N1C(=O)c1ccccc1 (stereo not drawn),·,·,·,·,1,·
CC(=O)Nc1sc2c(c1C(N)=O)CCCC2,1,·,45*,-42,1,10
COc1ccc(NC(C)=O)cc1NC(=O)CCn1c(=O)sc2ccccc21,·,·,40*,-39,1.3,3
COc1ccc(-n2cnc3cc(NCc4ccccn4)ccc32)cc1,1,·,42*,-38,1.2,-4
CCn1c(-c2ccc3ncccc3c2)n[nH]c1=S,0.9,·,42*,-39,·,3
Nc1nc2ccc([N+](=O)[O-])c(N)c2s1,0.8,·,-4,8,·,·
COc1cc(OC)c(C2N(C)c3ccccc3N2C)cc1OC,1.1,0.8,39*,-42,1.1,6
COC(=O)c1ccc(C(NC(=O)OCc2ccccc2)/C(F)=C/[C@@H](C)C(=O)NCc2cccnc2)cc1 (stereo partly drawn),·,·,·,·,1.2,·
O=C(Nc1ccccc1)N(Cc1ccccc1)CC(O)C(F)(F)F (stereo not drawn),0.9,·,50*,-45,·,9
COC(=O)[C@@H]1C[C@@]2(O)[C@@H](O)[C@@H](O)[C@@H](O)C[C@H]2N1Cc1ccc(C(C)(C)C)cc1,·,·,·,·,1.1,·
SMILES,PLAP act,TNAP act mid DEA,LYP act,LYP inh 2,MT1-MMP txn act,LYP act confirm
COC(=O)C1=C(C)NC(=O)CC1c1cc(Br)ccc1F (stereo not drawn),0.7,0.9,38*,-43,1,-3
CCOc1ccc(S(=O)(=O)N(CC(=O)O)c2ccc(C)cc2)cc1,1.3,0.9,38*,-42,1.2,-12
Cc1c(Cl)cccc1-n1nnnc1-c1cccs1,0.9,0.8,·,·,1,·
CCOC(=O)c1cnn(-c2nc(-c3ccc(F)cc3)cs2)c1C(F)(F)F,0.7,·,40*,-34,·,-3
O=C(CCSc1ccc(Cl)cc1)N1CCN(c2ncccn2)CC1,1.4,0.9,-6,6,1.7,·
Cc1nn(C)c(C)c1S(=O)(=O)N(CC(=O)NC1CCCCCC1)c1ccc(C(C)C)cc1,0.8,·,0,-1,·,·
CCC(=O)c1ccc(N2CCN(C(=O)Cc3ccccc3)CC2)c(F)c1,1.7,1.1,41*,-41,1,4
CC1(C)CC(=O)C2=C(C1)N(Cc1ccco1)C(=O)C2(O)C(F)(F)F (stereo not drawn),0.9,0.9,37*,-41,1.2,3
Cc1ccc(Cl)cc1NC(=O)c1cccc(OC(F)F)c1,0.7,·,40*,-46,·,7
O=C(COc1ccc(Br)cc1CO)Nc1ccccc1F,0.9,0.9,38*,-45,1.4,-2
O=C(COC(=O)c1cccc(C(=O)OCC(=O)c2ccc(Br)cc2)n1)c1ccc(Br)cc1,1.1,·,41*,-47,·,-10
O=C1CC(=C(c2ccccc2)c2ccccc2)C(=O)N1CCCCN1CCN(c2ccccc2)CC1,1.8,·,-19,19,·,·
C[C@H]1C2=C3[C@@H](C[C@H]4C(=O)N(c5ccccc5)C(=O)[C@H]4[C@H]3[C@@]3(Cc4ccccc4)C(=NCCc4c[nH]c5ccccc45)OC(=O)N3C2=O)[C@H]2C(=O)N(c3ccccc3)C(=O)[C@H]21,·,·,·,·,1.2,·
Cc1nc(-c2ccc3c(c2)OCO3)cs1,0.8,1,6,-6,1.1,·
Cc1nnc(NC(=O)CSCc2ccccc2)s1,1.1,·,35,-36,·,·
COc1ccc(NC2=NCC(=O)N2c2ccccc2)c(OC)c1,1,1,-1,2,1.3,·
O=C(Nc1ccc2c(c1)OCCO2)C1CCCN(S(=O)(=O)c2cccc3nsnc23)C1 (stereo not drawn),1,·,42*,-47,1.3,-5
